Experimental data published in PubChem BioAssay.
Inconclusive results are not listed. Activity calls are given as the source filed them.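 Rule for the calls, unless noted: active = viability increase at or above a cutoff of the median across tested compounds plus 3 SD (cut at about 8.5% in these data, passing the limit was not always enough); inconclusive = some gains above the cutoff, reason not given; inactive = the rest.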

What was measured:
[1] = reducers of endogenous Her2 protein level, primary screen, SKBR3 breast tumor cells, AlphaScreen, ATP viability (AID 461;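 active = Her2 level under about 52% in both replicate screens, with viability over 70% of control, limit read from the data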;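 for Her2 level: lower value means less Her2 protein in the cells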;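 for viability: percent of carrier control wells set as 100% viability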); conditions: 18-24 h, measured here: SKBR3 viability, ATP luminescence, at 10 µM
[2] = molecular target: Receptor tyrosine-protein kinase erbB-2 (Homo sapiens) (UniProt P04626); experiment: as above; conditions: 18-24 h, at 10 µM, stronger effect = lower value
Receptor tyrosine-protein kinase erbB-2 (Homo sapiens), sequence (P04626 whole entry, looked up): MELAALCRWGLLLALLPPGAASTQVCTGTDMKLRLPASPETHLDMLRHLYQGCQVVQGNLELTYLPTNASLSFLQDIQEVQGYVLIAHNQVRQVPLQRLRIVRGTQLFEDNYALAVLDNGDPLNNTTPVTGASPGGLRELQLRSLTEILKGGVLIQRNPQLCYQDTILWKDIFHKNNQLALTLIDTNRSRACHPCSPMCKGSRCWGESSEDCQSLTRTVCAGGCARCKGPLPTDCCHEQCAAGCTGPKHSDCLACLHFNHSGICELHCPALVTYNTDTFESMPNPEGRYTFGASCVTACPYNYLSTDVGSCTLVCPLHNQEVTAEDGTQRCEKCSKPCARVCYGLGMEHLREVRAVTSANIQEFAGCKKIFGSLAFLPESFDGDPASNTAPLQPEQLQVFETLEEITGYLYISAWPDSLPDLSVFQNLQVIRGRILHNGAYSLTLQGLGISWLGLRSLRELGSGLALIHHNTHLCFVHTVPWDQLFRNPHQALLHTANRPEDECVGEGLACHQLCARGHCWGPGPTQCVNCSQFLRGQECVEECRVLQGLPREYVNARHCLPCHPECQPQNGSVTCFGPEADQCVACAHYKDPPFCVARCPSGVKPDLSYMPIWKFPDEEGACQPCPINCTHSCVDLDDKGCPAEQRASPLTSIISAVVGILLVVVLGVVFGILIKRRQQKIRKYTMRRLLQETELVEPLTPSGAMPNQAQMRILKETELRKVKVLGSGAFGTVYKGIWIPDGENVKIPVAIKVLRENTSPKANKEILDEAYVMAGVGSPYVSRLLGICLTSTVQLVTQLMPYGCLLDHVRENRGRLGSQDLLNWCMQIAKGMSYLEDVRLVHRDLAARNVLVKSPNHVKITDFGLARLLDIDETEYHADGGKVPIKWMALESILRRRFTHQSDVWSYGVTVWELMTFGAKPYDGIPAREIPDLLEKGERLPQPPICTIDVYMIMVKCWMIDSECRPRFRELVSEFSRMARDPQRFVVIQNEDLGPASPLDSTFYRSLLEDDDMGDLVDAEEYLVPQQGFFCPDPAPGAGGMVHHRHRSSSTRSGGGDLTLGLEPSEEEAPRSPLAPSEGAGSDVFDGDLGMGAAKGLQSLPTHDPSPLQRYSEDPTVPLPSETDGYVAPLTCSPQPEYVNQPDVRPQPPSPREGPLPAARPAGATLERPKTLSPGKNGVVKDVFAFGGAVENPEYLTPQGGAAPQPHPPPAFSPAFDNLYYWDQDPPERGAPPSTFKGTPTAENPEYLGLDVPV

[3] = HUVEC growth inhibition – cell-based, human, primary screen (AID 575;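 active = viability at or below 30% in both replicate assays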;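 note: 100% = median of untreated cell wells with 0.1% DMSO on each plate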); conditions: HUVEC proliferation, CellTiter-Glo luminescence, 72 h; at 10 µM; stronger effect = lower value
[4] = growth inhibitors of H69AR lung tumor, primary screen, human, duplicate replicates (AID 580;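 active = viability at or under a set limit in both replicates, limit being median viability minus 3 SD, cut at about 48% in these data, passing the limit was not always enough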;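 note: 100% = mean luminescence of untreated wells and 0% = no signal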); conditions: H69AR lung tumor cells viability, ATP luminescence, 72 h; at 10 µM; stronger effect = lower value
[5] = reversal of MRP1-mediated doxorubicin resistance, pilot screen, H69AR cells, doxorubicin co-treatment (AID 601;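 active = viability loss from added drug above about 55%, and viability with drug at most 40%, in both replicates, limit read from the data, passing the limit was not always enough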); conditions: CellTiter-Glo, 72 h, at 10 µM; for differential viability (reversal): stronger effect = higher value
[6] = 384-well plate pilot, post-Golgi transport modulator project, inhibition of yeast transport mutant growth (AID 636; in the data active = inhibition above about 31%); conditions: absorbance 615 nm, about 18 h, stronger effect = higher value
[7] = growth suppression of yeast trafficking mutant, preliminary HTS, modulators of trafficking downstream of Golgi apparatus project, 1536-format plate, OD 615 nm (AID 637; in the data active = inhibition above about 30%); conditions: yeast transport mutant growth, absorbance 615 nm, 18 h; stronger effect = higher value
[8] = OD615 S. cerevisiae growth inhibition, permissive medium, pilot counter-assay, permissive growth control for S. cerevisiae lifespan shortening project (AID 705;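 active = growth inhibition above 25% in both replicates, a cutoff set 3 SD above the mean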); conditions: OD615, 24 h, at 10 µM, stronger effect = higher value
[9] = Restrictive medium S. cerevisiae growth inhibition, OD615, pilot screen of yeast lifespan reduction project, restrictive growth control (AID 706;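 active = growth inhibition above a set limit, 3 SD over mean compound inhibition, in both replicates, cut at about 43% in these data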;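 note: modified DeaD lifespan yeast strain shifted to restrictive glucose medium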); conditions: OD615, 48 h, at 10 µM, stronger effect = higher value
[10] = viability gain of MRP-1-high H69AR cells under doxorubicin, pilot screen, MRP-1 activator project, CellTiter-Glo, duplicate (AID 807); conditions: H69AR viability with doxorubicin, CellTiter-Glo luminescence; at 10 µM; stronger effect = higher value;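 note: compound pretreatment 18-22 h then 72 h combined with doxorubicin; 0% = doxorubicin alone and 100% = vehicle without doxorubicin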
[11] = growth suppression of beta-catenin knockout HCT116, pilot screen, human colon tumor cells (AID 823;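 active = cell viability at or below a set limit in both duplicate runs, the limit being the all-compound median minus 4 SD, cut at about 23% in these data, passing the limit was not always enough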;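 note: 0% = wells killed by 20 µM Hyamine and 100% = untreated DMSO cell wells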); conditions: CellTiter-Glo, 60 h, at 10 µM, stronger effect = lower value
[12] = growth suppression of PTEN-deleted HCT116, pilot screen, cell-based, HCT116 clonal line, CellTiter-Glo (AID 824;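 active = viability at or below 27.92% in each of two runs, the all-compound median minus 4 SD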;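 note: 0% = 20 µM Hyamine control and 100% = vehicle cell control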); conditions: 60 h, at 10 µM, stronger effect = lower value
[13] = inhibitors of the yeast RAM network, pilot screen, dse1pr::URA3 reporter, 5-FOA selection (AID 869;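 active = inhibition over a set limit, the all-compound mean plus 3 SD, in both replicate runs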;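 note: 0% = DMSO wells with no growth and 100% = 10 µM 1-NA-PP1 with full growth; RAM network block rescues cells from 5-FOA so hits raise OD615 growth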); conditions: S. cerevisiae dse1pr::URA3 5-FOA growth, OD615, 2 d; at 10 µM; stronger effect = higher value; strain carries analog-sensitive mutant Cbk1 kinase
[14] = RAM signaling pathway blockade in yeast – S. cerevisiae, Pdr1DBD-CYC8 efflux-inhibited sensitized strain, primary screen (AID 1298;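 active = RAM network inhibition above 8.4% in each of two replicates, 3 SD over the compound average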;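 note: 0% = DMSO untreated cells without growth and 100% = 10 µM 1-NA-PP1 full growth; higher means more yeast growth rescued from 5-FOA killing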); conditions: S. cerevisiae cbk1-as DSE1-URA3 strain, 5-FOA growth OD615, 2 d; at 50 µM; stronger effect = higher value
[15] = SK-BR-3 cell growth inhibitors, pilot screen, 24 h, human (AID 572;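 active = viability at or below 10% of carrier control in both of two separate runs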;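 note: compound exposure lasted between 18 and 24 h rather than exactly 24 h; 100% = carrier-treated control wells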); conditions: SK-BR-3 viability, CellTiter-Glo luminescence, at 10 µM, stronger effect = lower value
[16] = H69AR cells + 2 uM doxorubicin, measured here: viability with 2 uM doxorubicin, stronger effect = lower value
[17] = H69AR cells, compound alone cytotoxicity

| SMILES | viability [1] [%] | Her2 level [2] | viability [3] | viability [4] | differential viability (reversal) ([5]; H69AR cells + 2 uM doxorubicin) | viability [5, 16] [%] | viability [5, 17] [%] | inhibition [6] | inhibition [7] | growth inhibition [8] | growth inhibition [9] | viability increase [10] | viability [11] | viability [12] | inhibition [13] | RAM network inhibition [14] | viability [15] |
| --- | --- | --- | --- | --- | --- | --- | --- | --- | --- | --- | --- | --- | --- | --- | --- | --- | --- |
| COc1ccc(C2C(C(=O)Nc3cccnc3)=C(C)Nc3nc(-c4cccs4)nn32)cc1OC (centres undefined) | 59 | 94.5% (inactive) | 90.5% (inactive) | 87.8% (inactive) | 12.1% (inactive) | 75.7 | 87.8 | 1.2% (inactive) | -6.17% (inactive) | -9.82% (inactive) | -8.04% (inactive) | -1.12% (inactive) | 106% (inactive) | 95.6% (inactive) | -0.09% (inactive) | -1.11% (inactive) |  |
| CCOC(=O)c1ccc(N=c2sc(C(=O)OC)cc(=O)n2Cc2ccco2)cc1 | 110 | -1.5% (active) |  | 1.51% (active) | 0.27% (inactive) | 1.24 | 1.51 | -3.21% (inactive) | -1.33% (inactive) | -11.7% (inactive) | -2.14% (inactive) | -8.48% (inactive) | 5.04% (active) | 1.63% (active) | 1.42% (inactive) | 7.3% (inactive) | 110% (inactive) |
| Cc1cc(=O)oc2c1ccc1oc(/C(=N/O)c3ccccc3)c(C)c12 | 84 | 112% (inactive) |  | 74.5% (inactive) | -17.2% (inactive) | 91.7 | 74.5 | 8.46% (inactive) | 17.2% (inactive) | -11% (inactive) | 10.6% (inactive) | 5.23% (inactive) | 80.8% (inactive) | 65.4% (inactive) | 0.035% (inactive) | 9.44% (inactive) | 84% (inactive) |
| COc1ccccc1OCCNC(=O)c1cccs1 |  |  | 115% (inactive) | 91.1% (inactive) | 9.52% (inactive) | 81.6 | 91.1 | -3.33% (inactive) | -0.18% (inactive) | -6.5% (inactive) | 3.83% (inactive) | 0.85% (inactive) | 97.9% (inactive) | 103% (inactive) | 1.21% (inactive) | 7.11% (inactive) | 84% (inactive) |
| CCOc1ccccc1NC(=O)C1CCCN(S(=O)(=O)c2cccc3cccnc23)C1 (centres undefined) | 108 | 94.5% (inactive) |  | 78.1% (inactive) | -11.7% (inactive) | 89.8 | 78.1 | -6.13% (inactive) | 1.67% (inactive) | -4.4% (inactive) | -21% (inactive) | -3.58% (inactive) | 76.2% (inactive) | 71.9% (inactive) | 1.14% (inactive) | 4.95% (inactive) | 108% (inactive) |
| Cc1cc(C)c2c(=O)n(CC(=O)NCCCN3CCOCC3)sc2n1 | 98 | 89.5% (inactive) | 64.1% (inactive) |  | 4.36% (inactive) | 35.5 | 39.8 | -4.53% (inactive) | -2.67% (inactive) | 4.33% (inactive) | 0.575% (inactive) | -4.85% (inactive) |  | 56.5% (inactive) | 1.51% (inactive) | 3.11% (inactive) | 98% (inactive) |
| O=C(NCCN1C(=O)C2C3C=CC(C3)C2C1=O)Nc1ccccn1 (centres undefined) | 114 | 102% (inactive) |  | 95.8% (inactive) | 12.5% (inactive) | 83.3 | 95.8 | -3.6% (inactive) | -2.33% (inactive) | 5% (inactive) | -0.24% (inactive) | -0.81% (inactive) | 107% (inactive) | 92.2% (inactive) | 0.595% (inactive) | 3.24% (inactive) | 114% (inactive) |
| C/C=C/CSc1nc2c(c(=O)[nH]c(=O)n2C)n1Cc1ccc(C)cc1 | 102 | 98.5% (inactive) |  | 35.5% (active) | -22.7% (inactive) | 58.2 | 35.5 | -1.6% (inactive) | -0.49% (inactive) | 0.005% (inactive) | 1.29% (inactive) | -4.39% (inactive) | 84.4% (inactive) | 69.3% (inactive) | 1.98% (inactive) | 2.77% (inactive) | 102% (inactive) |
| CC(=O)n1cc(-c2ccncc2)c2ccccc21 | 94 | 108% (inactive) |  | 85.3% (inactive) | 6.14% (inactive) | 79.2 | 85.3 | -7.2% (inactive) | -3% (inactive) | -5.77% (inactive) | -1.47% (inactive) | -3.7% (inactive) | 86.7% (inactive) | 82.6% (inactive) | 0.135% (inactive) | 0.27% (inactive) | 94% (inactive) |
| Cc1ccccc1-c1nc(CN2CCC(C(=O)NC3CCN(Cc4ccccc4)CC3)CC2)c(C)o1 | 91 | 77.5% (inactive) |  | 86.3% (inactive) | 7.26% (inactive) | 79 | 86.3 | -5.87% (inactive) | 3% (inactive) | -8.2% (inactive) | -3.5% (inactive) | -7.96% (inactive) | 6.4% (active) | 9.9% (active) | 1.26% (inactive) | 1.75% (inactive) | 91% (inactive) |
| CC(=O)Nc1nnc(SCC(=O)NCC2CCCO2)s1 (centres undefined) |  |  | 105% (inactive) | 96.3% (inactive) | 3.56% (inactive) | 92.7 | 96.3 | 0.27% (inactive) | 7.64% (inactive) | -2.62% (inactive) | 2.21% (inactive) | -1.36% (inactive) | 100% (inactive) | 88.6% (inactive) | 0.925% (inactive) | -0.72% (inactive) | 70% (inactive) |
| COc1ccccc1S(=O)(=O)Cc1ccc(C(=O)NCCN2CCCCCC2)o1 | 71 | 102% (inactive) | 97.5% (inactive) | 102% (inactive) | 11.8% (inactive) | 90 | 102 | -0.9% (inactive) | -1.33% (inactive) | 2.4% (inactive) | -14.5% (inactive) | -2.82% (inactive) | 104% (inactive) | 104% (inactive) | 1.38% (inactive) | 7.66% (inactive) |  |
| Cn1c(=O)oc2cc(S(=O)(=O)N3CCN(c4ccccn4)CC3)ccc21 | 88.5 | 91.5% (inactive) |  | 73.8% (inactive) | 0.275% (inactive) | 73.5 | 73.8 | 0.26% (inactive) | -3.67% (inactive) | -8.03% (inactive) | -3.75% (inactive) | -5.33% (inactive) | 66% (inactive) | 69.4% (inactive) | 1.97% (inactive) | 5.16% (inactive) | 88.5% (inactive) |
| Cc1ccc(C2c3c(oc4ccccc4c3=O)C(=O)N2c2nnc(C(C)C)s2)o1 (centres undefined) | 84 | 61% (inactive) |  | 11.2% (active) | -3.47% (inactive) | 14.7 | 11.2 | -5.2% (inactive) | 3.17% (inactive) | -13.3% (inactive) | -9.87% (inactive) | -3.23% (inactive) | 104% (inactive) | 98.1% (inactive) | 0.83% (inactive) | 1.85% (inactive) | 84% (inactive) |
| COc1ccc(NC(=O)Nc2ccc(N3CCCC3=O)cc2)cc1OC |  |  | 104% (inactive) | 104% (inactive) | 15.2% (inactive) | 89.1 | 104 | -4.93% (inactive) | -3.64% (inactive) | -1.9% (inactive) | 3.45% (inactive) | -3.97% (inactive) | 107% (inactive) | 93.8% (inactive) | 0.135% (inactive) | 0.87% (inactive) | 126% (inactive) |
| C/C=C/COC(=O)c1[nH]c2c(c1C)C(=O)CC(c1ccc(N(C)C)cc1)C2 (centres undefined) | 92 | 94% (inactive) | 62.4% (inactive) |  | -30.1% (inactive) | 72.1 | 41.9 | 2% (inactive) | 49.8% (active) | -10.2% (inactive) | -9.05% (inactive) | -2.69% (inactive) | 60.6% (inactive) | 66.6% (inactive) | 1.9% (inactive) | 4.88% (inactive) | 92% (inactive) |
| Cc1ccc2nc(NC(=O)Cn3cc4c(n3)CCCCC4)sc2c1 | 91.5 | 106% (inactive) |  | 93% (inactive) | -3.56% (inactive) | 96.6 | 93 | 0.51% (inactive) | -4.67% (inactive) | -4.68% (inactive) | 10.6% (inactive) | -3.78% (inactive) | 98.2% (inactive) | 97% (inactive) | 2.76% (inactive) | 3.93% (inactive) | 91.5% (inactive) |
| Cc1cccc(N(CC(=O)N2CCCC2)S(=O)(=O)c2ccccc2)c1C |  |  | 112% (inactive) | 88.5% (inactive) | -0.32% (inactive) | 88.8 | 88.5 | -2.27% (inactive) | 1.82% (inactive) | -1.1% (inactive) | 4.24% (inactive) | -1.18% (inactive) | 93.9% (inactive) | 93.6% (inactive) | 2.05% (inactive) | 3.22% (inactive) | 106% (inactive) |
| O=C(Nc1nc(-c2ccncc2)cs1)C1COc2ccccc2O1 (centres undefined) | 83.5 | 99.5% (inactive) | 67.2% (inactive) |  | 4.21% (inactive) | 60.6 | 64.8 | 0.51% (inactive) | -8% (inactive) |  | 33.5% (inactive) | -5.71% (inactive) | 85.3% (inactive) | 83.9% (inactive) | 0.095% (inactive) | 7.12% (inactive) | 83.5% (inactive) |
| CN(C)c1ccc(NC(=O)Cn2cc3c(n2)CCCC3)cc1 | 77.5 | 67% (inactive) |  | 74% (inactive) | -10.1% (inactive) | 84.1 | 74 | -4.13% (inactive) | -5% (inactive) | 11.9% (inactive) | 13.9% (inactive) | -2.45% (inactive) | 64.2% (inactive) | 62% (inactive) | 2% (inactive) | 1.84% (inactive) | 77.5% (inactive) |
